# What was measured:
# Test in all cases: pooled miR-30 sensor sort-seq; sequence = guide strand
# Conditions in all cases: shRNA
# UNC5A = biological target: UNC5A
# ULK1 = biological target: ULK1
# UMOD = biological target: UMOD
# UBXN2A = biological target: UBXN2A
# UNC5D = biological target: UNC5D
# UST = biological target: UST
# VAMP8 = biological target: VAMP8
# WBSCR16 = biological target: WBSCR16
# WDFY1 = biological target: WDFY1
# VWA3A = biological target: VWA3A
# WDR33 = biological target: WDR33
# WDR34 = biological target: WDR34
# WDR38 = biological target: WDR38
# Further: reference of the scale not given here.
sequence,measurement,setting,value
TTGCACTTGAAGAAGATCTGCG,sensor-assay potency score (higher = more potent),UNC5A,0.732
TTCTTCTCGTAGAACAGGCGCA,sensor-assay potency score (higher = more potent),ULK1,-0.466
TTAAGGGACAGCTTCGGCCGGG,sensor-assay potency score (higher = more potent),UNC5A,-0.139
TTGAGGATCATGGCTGTGGGGC,sensor-assay potency score (higher = more potent),UNC5A,-1.23
TAGGCCTTCTGACTCTTGGTGG,sensor-assay potency score (higher = more potent),UNC5A,-0.43
TTTTTGTCTGTTATGTGGCGTG,sensor-assay potency score (higher = more potent),ULK1,-0.361
TTCCTCGTCAACACTGTCCCAC,sensor-assay potency score (higher = more potent),UMOD,0.0538
TTGCACTTTTCATTCATGGTGT,sensor-assay potency score (higher = more potent),UMOD,0.244
TTGATGCTGAAGCTCTGCCCGT,sensor-assay potency score (higher = more potent),UNC5A,-1.2
TAGACGATGACAGCAGCGGAGG,sensor-assay potency score (higher = more potent),UNC5A,-1.55
ATCAGTGATGTTGAAGTCCTGT,sensor-assay potency score (higher = more potent),UMOD,0.164
TCTCATAGATCTTCCCTCGGGG,sensor-assay potency score (higher = more potent),UNC5A,-0.279
TAGATCTCATAGATCTTCCCTC,sensor-assay potency score (higher = more potent),UNC5A,-0.268
ATGTGTATGTACAAACACCAGG,sensor-assay potency score (higher = more potent),ULK1,-1.55
TAGTTGAGTCTCTAGTGTGTGG,sensor-assay potency score (higher = more potent),UMOD,-0.521
TAGACTAGGTCATAGTTTCCAG,sensor-assay potency score (higher = more potent),UMOD,-0.219
TATACTGCACTCCTCACACGTC,sensor-assay potency score (higher = more potent),UMOD,-0.701
TTACTCTTCCACAGGGAGCTGG,sensor-assay potency score (higher = more potent),UNC5A,-0.541
TTGAAGTTGATGCTGAAGCTCT,sensor-assay potency score (higher = more potent),UNC5A,-0.155
TAGAGCACTGACCATTGGCTGT,sensor-assay potency score (higher = more potent),UMOD,-0.936
TCGATTTGCAGTCCTCGTCTAT,sensor-assay potency score (higher = more potent),UMOD,-0.657
TTGCAAAGAAAAACACACGTGT,sensor-assay potency score (higher = more potent),ULK1,0.333
TTGTTCTTCTCGTAGAACAGGC,sensor-assay potency score (higher = more potent),ULK1,-0.479
TTGAACAAAGAACTGCCTCTGC,sensor-assay potency score (higher = more potent),ULK1,1.01
TTCAGGTACAGCACCAGCTGTT,sensor-assay potency score (higher = more potent),ULK1,-0.477
TTGCTCTGGAGGTACCGCGCGA,sensor-assay potency score (higher = more potent),ULK1,-0.555
TTCTTTATCAAAAATTCCCTGT,sensor-assay potency score (higher = more potent),UBXN2A,-0.0297
TTGCAGTCCTCGTCTATACTGC,sensor-assay potency score (higher = more potent),UMOD,-0.687
TAACTTCTGAAATCGTCGTTGA,sensor-assay potency score (higher = more potent),UBXN2A,0.784
TTCTTCTTGTTAATGCACTTGA,sensor-assay potency score (higher = more potent),ULK1,0.0356
TAGATAACTAGATCAACACGTG,sensor-assay potency score (higher = more potent),UNC5D,-0.0609
TTGCGGGAGAACTCGAACTTGC,sensor-assay potency score (higher = more potent),ULK1,-0.945
TTGTACAGCTCATTCAGCCTGC,sensor-assay potency score (higher = more potent),ULK1,0.11
TTGTACACCACCTGGCTTGGGA,sensor-assay potency score (higher = more potent),UST,-0.187
TAAAACTCGTACTCGTATCTCA,sensor-assay potency score (higher = more potent),UST,0.226
TCTTCCACCAGAATTTTCGAGC,sensor-assay potency score (higher = more potent),VAMP8,-0.564
TATTGTAGTGACCCAGACCTGT,sensor-assay potency score (higher = more potent),WBSCR16,-0.394
TTGACCACTGTCTCTTTTCAGC,sensor-assay potency score (higher = more potent),WDFY1,-0.843
TTAGCCTCGATTCTCTTCCTGA,sensor-assay potency score (higher = more potent),WBSCR16,-0.0373
TCATTTTCGACCACCTTTCTTC,sensor-assay potency score (higher = more potent),WBSCR16,0.23
TAACAAGAATCACAAACCCGGA,sensor-assay potency score (higher = more potent),WDFY1,-0.759
TAGTGCTCCATCTTTGGGCTGT,sensor-assay potency score (higher = more potent),VWA3A,0.398
TTCTCTGCTAACATCCATGTTC,sensor-assay potency score (higher = more potent),WDFY1,-0.775
TAGTATGGTCATTTGAGCCTGA,sensor-assay potency score (higher = more potent),WDR33,0.248
TACATCCGCATAGCTCTGCTGA,sensor-assay potency score (higher = more potent),VWA3A,-0.863
TCTTTCACTACACATTAGCTGT,sensor-assay potency score (higher = more potent),WDFY1,-0.731
TTCATCTTTGATGGAGTCGTAA,sensor-assay potency score (higher = more potent),WDFY1,-0.712
TAACTTGAGCGCTTGCTGCTGC,sensor-assay potency score (higher = more potent),WDFY1,0.171
TTTCTTCTCTTCCTCATCCTGG,sensor-assay potency score (higher = more potent),WDFY1,-0.185
ATAGACTTCTCCTTTATCCGTC,sensor-assay potency score (higher = more potent),WBSCR16,0.592
TTCACATCTCTTTTCTCCCTGA,sensor-assay potency score (higher = more potent),VWA3A,0.334
TTTCGTAACATCCGCAGTCTTA,sensor-assay potency score (higher = more potent),WBSCR16,-0.626
TTTAACACTGCACAGCCCGTGC,sensor-assay potency score (higher = more potent),WBSCR16,-0.959
TACATCTCTAACATATTGCAAA,sensor-assay potency score (higher = more potent),WDR33,-1.19
TATAAAACAAATTTAGTCCTTT,sensor-assay potency score (higher = more potent),WDFY1,0.214
TTGTAGTCTATGGTTTTTCGGT,sensor-assay potency score (higher = more potent),WDR33,-0.753
TAAATTGTTGTGACTCACGGGA,sensor-assay potency score (higher = more potent),VWA3A,0.0538
TTTCACTACACATTAGCTGTTC,sensor-assay potency score (higher = more potent),WDFY1,0.757
TTAGCTGAAGTGTCTTTGGTTT,sensor-assay potency score (higher = more potent),VWA3A,-0.499
TTCTGCATCATTTTTCTTCTGG,sensor-assay potency score (higher = more potent),VWA3A,0.433
TTCAGCTGGAGGTCGCAGCCGC,sensor-assay potency score (higher = more potent),VWA3A,-0.797
TTCTGGGTTGAACTCCGTCAAG,sensor-assay potency score (higher = more potent),WBSCR16,-1.57
TTTCACATCTCTTTTCTCCCTG,sensor-assay potency score (higher = more potent),VWA3A,0.76
TTTTGGTCCAGCTCCAGGCGAT,sensor-assay potency score (higher = more potent),WBSCR16,-1.09
AATCTTTTGGTCCAGCTCCAGG,sensor-assay potency score (higher = more potent),WBSCR16,-1.82
TAGATTATATCGATCTCGCATT,sensor-assay potency score (higher = more potent),WDR33,-0.783
TCGAGCAGTACAACCACCCTTT,sensor-assay potency score (higher = more potent),VWA3A,0.012
TAGACTTCTCCTTTATCCGTCA,sensor-assay potency score (higher = more potent),WBSCR16,-0.137
TTGGTGTTTGTCTTTGTCCTTG,sensor-assay potency score (higher = more potent),VWA3A,-0.376
TTATCCGTCAGGAACAGACTAT,sensor-assay potency score (higher = more potent),WBSCR16,-0.761
TGAATGTTCTTCACTGTCCCGT,sensor-assay potency score (higher = more potent),VWA3A,-0.182
TTGATCGCCTCCTTAAACCTTT,sensor-assay potency score (higher = more potent),WDFY1,-0.0804
TTCCACACTGCAATTCCGCCGT,sensor-assay potency score (higher = more potent),WDFY1,-0.441
TTTAGGACAAGGCTGCAGCTTG,sensor-assay potency score (higher = more potent),VWA3A,-0.774
TTGAGGGTTGTGATGACTGAAC,sensor-assay potency score (higher = more potent),WDFY1,-1.35
TTCTTAACTTTTCCAAGCCAGG,sensor-assay potency score (higher = more potent),WBSCR16,-1.27
TTAGATTATATCGATCTCGCAT,sensor-assay potency score (higher = more potent),WDR33,0.262
ATACAGACAAGACACCATCTGC,sensor-assay potency score (higher = more potent),WDR34,-0.609
TTGACGTCTAGTCTGATCGGCA,sensor-assay potency score (higher = more potent),WDR38,-0.321
TTTCACTCTCCGCACGGCCAGC,sensor-assay potency score (higher = more potent),WDR38,-1.51
TTCTGAGCCTGTGAGCAGCATC,sensor-assay potency score (higher = more potent),WDR38,-1.23
TAGTATATTGTAATGTAGCCAT,sensor-assay potency score (higher = more potent),WDR33,-0.402
TTCAATTTTAAGTTGCTCCAGA,sensor-assay potency score (higher = more potent),WDR33,0.632
TTTACTTCCTGAAACAACTAAC,sensor-assay potency score (higher = more potent),WDR33,-1.04
